Screen size: about 39,000 compounds; about 3,300 (8.5%) were called active. This is one part of a sample in which actives are shown more often than they occur.
test system: HepG2; assay: cytotoxicity call (relative viability < 0.9); details: 10 µM

Compound	cytotoxicity call
C[C@H](CO)N1C[C@H](C)[C@H](CN(C)C(=O)c2cccnc2)Oc2cc(C#CC3(O)CCCC3)ccc2S1(=O)=O	inactive
COc1ccc2c3c([nH]c2c1)[C@H](CO)N(C[C@]13CCN(CC1)Cc1ccccc1OC)C(=O)Nc1ccc(cc1)F	inactive
C[C@@H]1CN([C@H](C)CO)C(=O)c2cc(NC(=O)c3ccccc3)ccc2O[C@@H](C)CCCCO[C@H]1CN(C)Cc1ccc2c(c1)OCO2	active
C[C@H]1CCCCO[C@H](CN(C)C(=O)Nc2ccc(C(F)(F)F)cc2)[C@@H](C)CN([C@@H](C)CO)C(=O)c2cc(NC(=O)c3ccccc3)ccc2O1	inactive
NCCN1C(=O)c2[nH]nc(-c3ccccc3)c2[C@H]1c1ccccc1	active
C[C@H]1CN([C@@H](C)CO)C(=O)Cc2cc(NC(=O)Nc3cccc4ccccc34)ccc2O[C@H]1CN(C)C(=O)Nc1ccc(C(F)(F)F)cc1	inactive
C[C@@H]1CN([C@H](C)CO)C(=O)Cc2cc(NC(=O)Cc3cn(C)c4ccccc34)ccc2O[C@@H]1CN(C)Cc1ccc(Oc2ccccc2)cc1	active
CN(C)C(=O)c1ccc(-c2cccc(-c3nc(C(=O)NC4CCCCC4)cc4c3[C@H](CCO)N([S@@](=O)C(C)(C)C)C4)c2)cc1	inactive
COc1ccc([Si](C)(C)[C@H]2[C@H](CCO)O[C@@]3(C(=O)N(Cc4cccc(N5C(=O)c6ccccc6Oc6ccccc65)c4)c4ccccc43)[C@@H]2C)cc1	active
C[C@@H]1CN([C@H](C)CO)C(=O)Cc2cc(NC(=O)CCC(F)(F)F)ccc2O[C@H]1CN(C)Cc1ccc(Cl)c(Cl)c1	inactive
C[C@@H]1CN([C@@H](C)CO)C(=O)c2cc(NC(=O)CCN3CCOCC3)ccc2O[C@@H]1CN(C)S(=O)(=O)c1ccc(Cl)cc1	inactive
CCOC(=O)n1ncc(C#N)c1N	inactive
C[C@H]1CN([C@@H](C)CO)C(=O)c2cccc(NC(=O)Nc3cccc4ccccc34)c2O[C@H]1CN(C)Cc1ccc(Oc2ccccc2)cc1	active
C[C@@H]1CN([C@@H](C)CO)C(=O)c2cccc(NS(=O)(=O)c3cccs3)c2O[C@@H]1CN(C)Cc1ccc(-c2ccccc2)cc1	active
CC(C)(C)[S@@](=O)N1Cc2cc(C(=O)NCC(F)(F)F)nc(-c3cccc(-c4cccc(F)c4)c3)c2[C@H]1CCO	inactive
C[C@H]1CN([C@@H](C)CO)C(=O)c2cccc(NC(=O)c3cnccn3)c2O[C@H]1CN(C)S(=O)(=O)c1ccc(F)cc1	inactive
Cc1noc(C)c1NC(=O)Nc1ccc2c(c1)C(=O)N([C@H](C)CO)C[C@@H](C)[C@@H](CN(C)C(=O)Nc1ccc(C(F)(F)F)cc1)O2	inactive
C[C@@H]1CN([C@@H](C)CO)S(=O)(=O)c2ccc(C#Cc3ccccc3F)cc2O[C@@H]1CN(C)C(=O)Cc1cccnc1	active
C[C@H](CO)N1C[C@H](C)[C@@H](CN(C)S(=O)(=O)c2cccs2)Oc2ccc(NS(=O)(=O)c3cccs3)cc2CC1=O	active
COc1ccc(S(=O)(=O)N(C)C[C@H]2OCCCC[C@H](C)Oc3ccc(NC(=O)Nc4ccccc4)cc3C(=O)N([C@H](C)CO)C[C@@H]2C)cc1	inactive
COc1ccc(-c2cn(CCNC(=O)[C@@H](NS(=O)(=O)c3ccc(C)cc3)C(C)C)nn2)cc1OC	inactive
Cc1noc(C)c1NC(=O)Nc1ccc2c(c1)C(=O)N([C@H](C)CO)C[C@H](C)[C@H](CN(C)Cc1ccc3c(c1)OCO3)OCCCC[C@@H](C)O2	inactive
C[C@H](CO)N1C[C@H](C)[C@H](CN(C)Cc2ccc(-c3ccccc3)cc2)Oc2ccc(NC(=O)Cc3cn(C)c4ccccc34)cc2CC1=O	inactive

Compound	cytotoxicity call
CC(C)NC(=O)Nc1ccc2c(c1)C(=O)N([C@@H](C)CO)C[C@@H](C)[C@H](CN(C)S(=O)(=O)c1ccccc1)O2	inactive
C=C1CC[C@@H]2C(C)(C)CCC[C@@]2(C)[C@@H]1CC/C(C)=C/C(=O)OC	inactive
O=C(C[C@H]1CC[C@@H]2[C@H](COC[C@@H](O)CN2S(=O)(=O)c2ccc(Oc3ccccc3)cc2)O1)NCCN1CCCCC1	inactive
COc1ccc(NC(=O)Nc2ccc3c(c2)C(=O)N([C@@H](C)CO)C[C@H](C)[C@@H](CN(C)C(=O)Nc2cccc4ccccc24)O3)cc1	inactive
CCc1cccc(C(C)C)c1NC(=O)Nc1ccccc1	inactive
C[C@@H]1CCCCO[C@@H](CN(C)Cc2ccc(Cl)c(Cl)c2)[C@H](C)CN([C@H](C)CO)C(=O)c2cc(NC(=O)Cc3ccccc3)ccc2O1	inactive
NNc1ccc2c(N)[nH]nc2c1	inactive
CC(=O)Oc1ccccc1C(=O)Nc1ccccc1	inactive
O=C(C[C@@H]1C[C@H]2c3cc(NS(=O)(=O)c4ccc(F)cc4)ccc3O[C@H]2[C@H](CO)O1)NC1CCCC1	inactive
C[C@@H]1ON(c2ccc(C(=O)OC(C)(C)C)cc2)[C@H](c2ccc(O)cc2)[C@H]1C(=O)N1C(=O)OC[C@H]1Cc1ccccc1	inactive
C[C@@H]1CCCCO[C@H](CN(C)Cc2ccc(C(=O)O)cc2)[C@H](C)CN([C@H](C)CO)C(=O)c2cc(NC(=O)Nc3cccc4ccccc34)ccc2O1	inactive
C[C@@H]1CN([C@@H](C)CO)S(=O)(=O)c2ccc(C#CCN(C)C)cc2O[C@H]1CN(C)S(=O)(=O)c1cccc(F)c1	inactive
C#CCN1C(=O)N(C(=O)c2ccccc2)[C@@]2(COCc3ccc(OC)cc3)Oc3ccccc3[C@@H]1[C@H]2CO[Si](C)(C)C(C)(C)C	inactive
COc1cccn(CC(=O)N2CCO[C@@H](CCN)C2)c1=O	inactive
O=C1c2ccccc2[C@](Cc2ccccc2I)(C(=O)NCC(F)(F)F)[C@H](c2ccc(CO)cc2)N1C1CCCCC1	inactive
COc1cc2c(cc1OC)CN(C(=O)[C@@H]1[C@H]3C(=O)O[C@H](c4ccccc4)[C@H](c4ccccc4)N3[C@H](c3ccc(O)cc3)[C@@]13C(=O)Nc1ccccc13)CC2	inactive
CO[C@H]1O[C@H](CO)[C@@H](OC(=O)Nc2ccc3c(c2)OCO3)[C@H](OC(=O)Nc2ccc3c(c2)OCO3)[C@@H]1OC(=O)Nc1ccc2c(c1)OCO2	active
Cc1noc(C)c1NC(=O)N(C)C[C@H]1Oc2ccc(NS(=O)(=O)c3ccccc3)cc2C(=O)N([C@H](C)CO)C[C@H]1C	inactive
C[C@@H]1CCCCO[C@H](CN(C)C(=O)Nc2ccc(F)cc2)[C@H](C)CN([C@@H](C)CO)C(=O)c2cc(NS(=O)(=O)c3ccc(Cl)cc3)ccc2O1	inactive
COc1ccc(S(=O)(=O)Nc2ccc3c(c2)CC(=O)N([C@H](C)CO)C[C@H](C)[C@@H](CN(C)Cc2ccc(-c4ccccc4)cc2)O3)cc1	inactive
CN1CCC(=C2c3ccccc3C=Cc3ccccc32)CC1.Cl	active
C[C@@H]1CN([C@@H](C)CO)C(=O)c2c(c3ccccc3n2C)-c2ccccc2CO[C@H]1CN(C)C(=O)Nc1ccc(-c2ccccc2)cc1	inactive
C[C@H]1CN([C@@H](C)CO)S(=O)(=O)c2ccc(-c3ccc(C(=O)N(C)C)cc3)cc2O[C@@H]1CN(C)C(=O)C1CCC1	inactive

Compound	cytotoxicity call
COc1ccc(S(=O)(=O)N(C)C[C@H]2Oc3c(NC(=O)Nc4cccc5ccccc45)cccc3C(=O)N([C@@H](C)CO)C[C@@H]2C)cc1	active
O=C(NC1CCCCCCC1)c1ccccc1-c1ccccc1	inactive
C[C@@H]1CN([C@@H](C)CO)C(=O)c2cc(NC(=O)CCCCCC(=O)Nc3ccccc3N)ccc2O[C@H]1CN(C)C(=O)Nc1cccc2ccccc12	inactive
O=C(C[C@@H]1C=C[C@H](NC(=O)CN2CCOCC2)[C@@H](CO)O1)NCc1cccc(F)c1	inactive
Cc1ccc(S(=O)(=O)Nc2ccc3c(c2)C(=O)N([C@H](C)CO)C[C@@H](C)[C@H](CN(C)Cc2ccc4c(c2)OCO4)OCCCC[C@@H](C)O3)cc1	inactive
CCc1ccc(NC(=O)C2CCN(S(=O)(=O)c3c(C)[nH]c(=O)[nH]c3=O)CC2)cc1	active
Cc1ccccc1S(=O)(=O)N1C[C@H](O)COC[C@H]2O[C@@H](CC(=O)N3CCC(Cc4ccccc4)CC3)CC[C@@H]21	active
C[C@@H]1CN([C@H](C)CO)C(=O)c2cccc(NC(=O)c3ccncc3)c2O[C@H]1CN(C)Cc1ccc2c(c1)OCO2	inactive
Nc1c(C(=O)O)cnc2nc(N3CCOCC3)nn12	inactive
C[C@@H]1CN([C@H](C)CO)C(=O)c2cccc(NS(=O)(=O)c3cn(C)cn3)c2O[C@H]1CN(C)S(=O)(=O)c1ccc(Cl)cc1	inactive
C[C@H](CO)N1C[C@H](C)[C@H](CN(C)S(=O)(=O)c2ccc(F)cc2)Oc2ccc(NS(=O)(=O)c3ccc(F)cc3)cc2CC1=O	inactive
CNC(=O)C[C@@H]1CC[C@H]2[C@@H](COC[C@@H](O)CN2C(=O)c2ccccn2)O1	inactive
C[C@H](CO)N1C[C@H](C)[C@H](CN(C)Cc2cncnc2)Oc2cc(C#CC3CCCC3)ccc2S1(=O)=O	inactive
C[C@@H]1CN([C@@H](C)CO)C(=O)c2cc(NC(=O)CCCN(C)C)ccc2O[C@@H](C)CCCCO[C@@H]1CN(C)S(C)(=O)=O	inactive
CN(C)CCc1cc(Br)c(OCCCNC(=O)/C=C/c2cc(Br)c(OCCN3CCCCC3)c(Br)c2)c(Br)c1	active
O=C(N/N=C/[C@H](O)[C@H](O)[C@@H](O)[C@@H](O)CO)c1ccccc1O	active
COc1ccccc1C#Cc1cnc2c(c1)C(=O)N([C@@H](C)CO)C[C@@H](C)[C@H](CN(C)C(=O)c1ccc3c(c1)OCO3)O2	inactive
COc1ccc(S(=O)(=O)N(C)C[C@@H]2Oc3c(NS(=O)(=O)c4ccc(F)cc4)cccc3C(=O)N([C@H](C)CO)C[C@H]2C)cc1	inactive
N=C(N=C(N)N)Nc1ccccc1	inactive
C[C@@H]1CCCCO[C@@H](CN(C)Cc2ccc3c(c2)OCO3)[C@@H](C)CN([C@H](C)CO)C(=O)c2cc(NC(=O)c3ccccc3)ccc2O1	inactive
C[C@@H]1CCCCO[C@H](CN(C)Cc2ccc(C(F)(F)F)cc2)[C@H](C)CN([C@@H](C)CO)C(=O)c2cc(NS(=O)(=O)c3ccc(Cl)cc3)ccc2O1	active
O=C(C[C@H]1C=C[C@H](NC(=O)Cc2ccccn2)[C@H](CO)O1)NCCc1ccncc1	inactive
